Our source for the outcome and AC50 values is PubChem BioAssay (EPA / NIEHS).

Usually AC50 stands for the midpoint of the concentration-response curve, whichever way the signal moves.

Assay [1] concerns the target human Vascular Endothelial Growth Factor Receptor 2 (VEGFR2), KDR (gene 3791) (UniProt P35968). Description: NVS_ENZ_hVEGFR2: NovaScreen (NVS) Enzymatic Assay for human Vascular Endothelial Growth Factor Receptor 2 (VEGFR2) (AID 2283230). The essentials:
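Cell-free recombinant VEGFR2 kinase, fluorescent substrate with electrophoretic mobility-shift separation; read 1 h after dosing. Screened at 25 uM in duplicate, hits to concentration-response up to 50 uM; loss-of-signal versus DMSO.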

Assay [2] addresses sheep Cyclooxygenase-2 (Cox2), PTGS2 (gene 443460) (UniProt P79208). The assay can be described thus: NVS_ENZ_oCOX2: NovaScreen (NVS) Enzymatic Assay for sheep Cyclooxygenase-2 (Cox2) (AID 2283231). The essentials:
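Enzyme from ovine placenta, cell-free; colorimetric absorbance read 0.66 hour after dosing, loss of signal vs DMSO. Screened in duplicate at 25 uM, then concentration-response up to 50 uM.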

For assay [3], the target named is rat Constitutive Nitric Oxide Synthase (CNOS), Nos1 (gene 24598) (UniProt P29476). Description: NVS_ENZ_rCNOS: NovaScreen (NVS) Enzymatic Assay for rat Constitutive Nitric Oxide Synthase (CNOS) (AID 2283236). The method in brief:
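Enzyme activity in rat brain membrane preparation, read 1 h after dosing by filter-based radiometric scintillation counting. Primary screen in duplicate at 25 uM; actives (e.g., ≥30% inhibition) then run in concentration-response up to 50 uM.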

Read-out in assay [4]: Nuclear factor NF-kappa-B p105 subunit (Homo sapiens) (UniProt P19838)
Description: LTEA_HepaRG_NFKB1: Life Technologies and Expression Analysis (LTEA) Assay for Nuclear Factor Kappa B Subunit 1 (NFKB1) using HepaRG (AID 2283521; active = hit-call score of the fitted dose curve at least 0.9, where 1 is the maximum; inactive = score below 0.9;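 also: TaqMan qRT-PCR transcript normalised to ACTB GAPDH and POLR2A housekeeping genes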). To be noted: mRNA level, 48 h; actives raise or lower the signal. The method in brief:
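Differentiated human HepaRG cells in serum-free induction medium with 0.5% DMSO were exposed for 48 h to eight half-log concentrations, top 100 uM, in duplicate. NFKB1 mRNA measured by Fluidigm TaqMan qRT-PCR, normalised to ACTB, GAPDH and POLR2A; bidirectional fit versus DMSO.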

The target in assay [5] is Peroxisome proliferator-activated receptor gamma (Homo sapiens) (UniProt P37231). The assay can be described thus: OT_PPARg_PPARgSRC1_0480: Odyssey Thera (OT) 8-hour Protein-Complementation Assay for Peroxisome Proliferator-activated Receptor Gamma / SRC-1 Co-activator (AID 2283387).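 Also: nuclear to cytoplasmic split Venus YFP fluorescence ratio reporting PPARg SRC-1 interaction.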 The method in brief:
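HEK293T transiently transfected with PPARg and SRC-1 fused to Venus YFP fragments, compounds 8 h at 37C. Fixed, Draq5-stained cells imaged; nuclear/cytoplasmic 488 nm fluorescence ratio over at least 350 cells per image; gain fitted versus DMSO.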

The subject of assay [6] is Thyroperoxidase (TPO), gene 445522. Description: CCTE_Simmons_GUA_TPO: CCTE's Guaiacol Assay for Thyroperoxidase (TPO) Inhibition, Simmons Lab (AID 2283750). The method in brief: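 Porcine thyroid microsomes (25 ug) in 200mM potassium phosphate, preincubated 30 s at 37C with compound (8 concentrations, 5 nM–87.5 uM) and 35mM guaiacol; 1mM H2O2 starts reaction. Absorbance change at 450nm over first 80 s; loss of signal versus DMSO, three replicates.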

Assay [7] concerns the target rat CYP2C12, Cyp2c12 (gene 25011) (UniProt P11510). Description: NVS_ADME_rCYP2C12: NovaScreen (NVS) CYP450-related Enzyme Activity (ADME) Assay for rat CYP2C12 (AID 2283119). The essentials:
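Cell-free recombinant rat CYP2C12 activity read by fluorescence 0.5 h after dosing; loss of signal versus acetonitrile control. Primary screen in duplicate at 10 uM; actives then run in concentration-response format.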

The target in assay [8] is Voltage-dependent N-type calcium channel subunit alpha-1B (Rattus norvegicus) (UniProt Q02294). Description: NVS_IC_rCaChN: NovaScreen (NVS) Ion Channel Assay for rat Calcium Channel, Type N (CaChN) (AID 2283317).
Assay [9] concerns the target Protein deacetylase HDAC6 (Homo sapiens) (UniProt Q9UBN7). The assay can be described thus: NVS_ENZ_hHDAC6: NovaScreen (NVS) Enzymatic Assay for human Histone Deacetylase 6 (HDAC6) (AID 2283164). The method in brief: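 Recombinant human HDAC6 with fluorescent substrate, 1 h; product separated from substrate by electrophoretic mobility shift. Primary screen in duplicate at 25 uM; actives retested singly in concentration-response up to 50 uM, fitted relative to DMSO.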

In assay [10] the target is rat Monoamine Oxidase, MAO-B, Peripheral (MAOBP), Maob (gene 25750) (UniProt P19643). Description: NVS_ENZ_rMAOBP: NovaScreen (NVS) Enzymatic Assay for rat Monoamine Oxidase, MAO-B, Peripheral (MAOBP) (AID 2283242).
rat Monoamine Oxidase, MAO-B, Peripheral (MAOBP), Maob (gene 25750), sequence (P19643 whole entry, looked up): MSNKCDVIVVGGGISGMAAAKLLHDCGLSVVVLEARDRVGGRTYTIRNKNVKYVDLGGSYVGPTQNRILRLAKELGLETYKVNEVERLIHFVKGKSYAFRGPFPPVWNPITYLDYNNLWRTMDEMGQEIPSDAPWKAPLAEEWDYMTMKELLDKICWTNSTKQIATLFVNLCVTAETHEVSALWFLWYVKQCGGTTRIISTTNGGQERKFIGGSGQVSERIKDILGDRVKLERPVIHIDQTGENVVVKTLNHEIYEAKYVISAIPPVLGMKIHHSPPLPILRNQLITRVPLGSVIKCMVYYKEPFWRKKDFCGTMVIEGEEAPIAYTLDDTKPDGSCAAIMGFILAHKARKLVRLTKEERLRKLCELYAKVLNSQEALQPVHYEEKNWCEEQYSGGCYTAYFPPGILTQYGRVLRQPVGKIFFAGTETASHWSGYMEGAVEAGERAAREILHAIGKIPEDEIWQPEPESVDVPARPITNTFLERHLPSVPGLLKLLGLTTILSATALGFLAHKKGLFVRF
Assay [11] deals with rat Monoamine Oxidase, MAO-A, Peripheral (MAOAP), gene 29253. The assay can be described thus: NVS_ENZ_rMAOAP: NovaScreen (NVS) Enzymatic Assay for rat Monoamine Oxidase, MAO-A, Peripheral (MAOAP) (AID 2283237). The method in brief: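 Rat liver mitochondrial membranes served as the MAO-A source, with enzyme activity measured by radiometric scintillation counting 1.17 hours after dosing. Loss of signal was fitted against DMSO; primary screen used 25 uM in duplicate, follow-up used concentration series.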

In assay [12] the test system is rat Monoamine Oxidase, MAO-A, Central (MAOAC), gene 29253. The assay can be described thus: NVS_ENZ_rMAOAC: NovaScreen (NVS) Enzymatic Assay for rat Monoamine Oxidase, MAO-A, Central (MAOAC) (AID 2283243).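 Also: potency refers to inhibition seen as signal drop below DMSO baseline.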 The essentials: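 Inhibition of rat brain-derived MAO-A was read by scintillation counting after 1.5 h exposure. Compounds screened first at 25 uM in duplicate, then in dose series if active.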

The target of assay [13] is Norway rat Vesicular Monoamine Transporter (VMAT2), neurotransmitter transporter, Slc18a2 (gene 25549) (UniProt Q01827). The assay can be described thus: NVS_TR_rVMAT2: NovaScreen (NVS) Transporter Assay for Norway rat Vesicular Monoamine Transporter (VMAT2), neurotransmitter transporter (AID 2283376).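 Also: actives lower the bound radioligand signal below the DMSO level.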 The method in brief:
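Tissue: rat forebrain extract. Format: competitive radioligand binding, cell-free. Timepoint: 1 h. Readout: filter radiodetection/scintillation. Screen: 25 uM in duplicate, then concentration series for actives. Baseline: DMSO.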

Several values for one entry are separate records, joined by “and”; a condition that tells them apart may be missing. Equal values may be shown once. Results filed as inconclusive are left out. Activity calls are given as the source filed them. The calls were made as follows, unless noted: active = hit-call score of the fitted dose curve at least 0.9, where 1 is the maximum; inconclusive = response in the unintended direction; inactive = score below 0.9.

Peroxisome proliferator-activated receptor gamma (Homo sapiens), sequence (P37231 whole entry, looked up, the tested form may be a part): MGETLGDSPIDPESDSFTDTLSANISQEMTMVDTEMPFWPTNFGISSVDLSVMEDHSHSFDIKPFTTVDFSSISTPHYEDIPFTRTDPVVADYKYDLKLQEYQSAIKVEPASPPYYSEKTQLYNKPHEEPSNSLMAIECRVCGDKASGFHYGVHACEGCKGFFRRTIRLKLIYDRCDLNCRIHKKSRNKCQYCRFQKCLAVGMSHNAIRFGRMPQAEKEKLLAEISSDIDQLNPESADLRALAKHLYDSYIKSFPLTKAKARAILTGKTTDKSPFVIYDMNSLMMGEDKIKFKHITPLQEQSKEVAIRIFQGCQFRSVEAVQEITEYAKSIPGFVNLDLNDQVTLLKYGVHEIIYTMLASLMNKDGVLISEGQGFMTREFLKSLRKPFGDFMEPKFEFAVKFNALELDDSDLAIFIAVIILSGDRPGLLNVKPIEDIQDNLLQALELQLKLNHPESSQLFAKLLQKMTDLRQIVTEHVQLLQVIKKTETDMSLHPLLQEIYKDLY
sheep Cyclooxygenase-2 (Cox2), PTGS2 (gene 443460), sequence (P79208 whole entry, looked up): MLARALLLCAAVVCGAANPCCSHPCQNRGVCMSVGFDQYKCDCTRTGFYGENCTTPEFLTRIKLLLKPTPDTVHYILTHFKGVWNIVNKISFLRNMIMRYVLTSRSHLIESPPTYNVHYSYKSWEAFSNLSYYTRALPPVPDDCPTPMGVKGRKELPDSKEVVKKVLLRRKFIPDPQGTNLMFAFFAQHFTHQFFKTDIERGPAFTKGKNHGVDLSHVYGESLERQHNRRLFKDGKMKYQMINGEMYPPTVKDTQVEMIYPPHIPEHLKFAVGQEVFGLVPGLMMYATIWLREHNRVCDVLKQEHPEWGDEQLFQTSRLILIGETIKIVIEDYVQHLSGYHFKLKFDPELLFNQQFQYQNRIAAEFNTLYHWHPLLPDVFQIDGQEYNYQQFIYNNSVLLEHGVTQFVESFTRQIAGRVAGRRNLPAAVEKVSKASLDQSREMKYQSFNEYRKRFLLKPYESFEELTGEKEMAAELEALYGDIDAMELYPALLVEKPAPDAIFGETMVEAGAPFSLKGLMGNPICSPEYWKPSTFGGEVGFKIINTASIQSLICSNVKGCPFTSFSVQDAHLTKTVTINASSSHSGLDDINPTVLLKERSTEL
Protein deacetylase HDAC6 (Homo sapiens), sequence (Q9UBN7 whole entry, looked up): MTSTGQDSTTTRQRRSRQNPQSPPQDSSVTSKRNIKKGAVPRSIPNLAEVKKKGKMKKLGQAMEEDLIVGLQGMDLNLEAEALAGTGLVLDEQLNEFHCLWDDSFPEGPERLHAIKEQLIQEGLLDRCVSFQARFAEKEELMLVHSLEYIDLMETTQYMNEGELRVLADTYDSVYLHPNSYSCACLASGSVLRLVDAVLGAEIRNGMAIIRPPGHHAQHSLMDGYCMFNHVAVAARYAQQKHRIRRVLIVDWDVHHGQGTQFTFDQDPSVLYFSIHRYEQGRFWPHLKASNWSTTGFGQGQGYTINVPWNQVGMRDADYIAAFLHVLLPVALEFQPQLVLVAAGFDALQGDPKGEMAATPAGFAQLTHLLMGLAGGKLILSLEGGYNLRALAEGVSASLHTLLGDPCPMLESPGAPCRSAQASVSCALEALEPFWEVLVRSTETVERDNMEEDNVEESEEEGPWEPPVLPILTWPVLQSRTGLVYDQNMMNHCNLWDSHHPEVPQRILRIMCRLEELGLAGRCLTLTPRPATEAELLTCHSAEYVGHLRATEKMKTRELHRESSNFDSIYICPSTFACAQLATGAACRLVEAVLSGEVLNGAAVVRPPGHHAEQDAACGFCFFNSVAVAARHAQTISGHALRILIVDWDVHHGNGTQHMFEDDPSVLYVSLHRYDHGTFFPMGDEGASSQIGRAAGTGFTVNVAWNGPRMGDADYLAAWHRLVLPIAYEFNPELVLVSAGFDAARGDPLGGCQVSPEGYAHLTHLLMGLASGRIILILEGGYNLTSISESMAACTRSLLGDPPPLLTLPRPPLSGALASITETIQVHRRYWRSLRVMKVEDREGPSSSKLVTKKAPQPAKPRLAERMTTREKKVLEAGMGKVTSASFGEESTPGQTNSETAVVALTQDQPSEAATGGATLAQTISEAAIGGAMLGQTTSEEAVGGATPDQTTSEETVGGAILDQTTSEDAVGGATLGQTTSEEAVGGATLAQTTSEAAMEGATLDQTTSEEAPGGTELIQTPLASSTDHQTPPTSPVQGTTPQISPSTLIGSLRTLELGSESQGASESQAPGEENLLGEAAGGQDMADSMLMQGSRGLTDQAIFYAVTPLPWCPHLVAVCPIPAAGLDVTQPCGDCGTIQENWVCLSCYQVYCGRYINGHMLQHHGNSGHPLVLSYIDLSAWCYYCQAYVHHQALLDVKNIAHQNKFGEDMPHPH
human Vascular Endothelial Growth Factor Receptor 2 (VEGFR2), KDR (gene 3791), sequence (P35968 whole entry, looked up): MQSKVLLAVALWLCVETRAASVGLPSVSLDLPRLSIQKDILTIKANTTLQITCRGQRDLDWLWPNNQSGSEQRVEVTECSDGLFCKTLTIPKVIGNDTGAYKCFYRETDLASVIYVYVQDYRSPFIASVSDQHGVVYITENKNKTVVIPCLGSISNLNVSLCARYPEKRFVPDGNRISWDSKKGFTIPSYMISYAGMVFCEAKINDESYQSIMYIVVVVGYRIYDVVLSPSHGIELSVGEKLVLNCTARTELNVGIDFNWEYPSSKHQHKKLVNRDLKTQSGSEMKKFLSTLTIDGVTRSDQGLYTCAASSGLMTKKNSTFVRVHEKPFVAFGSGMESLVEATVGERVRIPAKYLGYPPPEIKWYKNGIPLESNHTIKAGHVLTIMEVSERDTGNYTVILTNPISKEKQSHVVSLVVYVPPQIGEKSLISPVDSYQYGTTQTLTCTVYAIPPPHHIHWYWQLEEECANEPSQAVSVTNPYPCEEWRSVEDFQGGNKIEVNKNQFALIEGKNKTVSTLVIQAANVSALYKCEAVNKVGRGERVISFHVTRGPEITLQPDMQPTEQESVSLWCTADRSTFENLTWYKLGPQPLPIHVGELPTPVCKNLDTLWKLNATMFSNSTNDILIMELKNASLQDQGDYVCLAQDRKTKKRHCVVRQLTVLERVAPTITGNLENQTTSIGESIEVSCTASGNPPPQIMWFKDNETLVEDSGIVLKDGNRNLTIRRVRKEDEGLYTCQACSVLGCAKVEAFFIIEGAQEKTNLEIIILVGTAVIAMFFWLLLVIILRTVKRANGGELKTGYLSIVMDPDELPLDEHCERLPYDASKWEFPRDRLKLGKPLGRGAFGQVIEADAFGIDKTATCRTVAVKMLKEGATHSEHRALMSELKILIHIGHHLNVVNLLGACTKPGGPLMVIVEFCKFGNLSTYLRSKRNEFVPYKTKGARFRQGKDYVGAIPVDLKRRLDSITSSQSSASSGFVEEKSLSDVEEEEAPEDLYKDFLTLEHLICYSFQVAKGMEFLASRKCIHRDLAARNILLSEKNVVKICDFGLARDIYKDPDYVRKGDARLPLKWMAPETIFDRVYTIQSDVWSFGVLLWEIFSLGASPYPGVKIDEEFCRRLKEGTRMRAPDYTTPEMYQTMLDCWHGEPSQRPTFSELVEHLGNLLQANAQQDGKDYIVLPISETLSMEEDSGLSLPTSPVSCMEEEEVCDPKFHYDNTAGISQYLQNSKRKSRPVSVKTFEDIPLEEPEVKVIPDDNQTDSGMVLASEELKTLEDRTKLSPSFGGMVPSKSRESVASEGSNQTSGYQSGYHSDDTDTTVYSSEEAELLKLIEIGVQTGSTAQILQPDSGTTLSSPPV
rat CYP2C12, Cyp2c12 (gene 25011), sequence (P11510 whole entry, looked up): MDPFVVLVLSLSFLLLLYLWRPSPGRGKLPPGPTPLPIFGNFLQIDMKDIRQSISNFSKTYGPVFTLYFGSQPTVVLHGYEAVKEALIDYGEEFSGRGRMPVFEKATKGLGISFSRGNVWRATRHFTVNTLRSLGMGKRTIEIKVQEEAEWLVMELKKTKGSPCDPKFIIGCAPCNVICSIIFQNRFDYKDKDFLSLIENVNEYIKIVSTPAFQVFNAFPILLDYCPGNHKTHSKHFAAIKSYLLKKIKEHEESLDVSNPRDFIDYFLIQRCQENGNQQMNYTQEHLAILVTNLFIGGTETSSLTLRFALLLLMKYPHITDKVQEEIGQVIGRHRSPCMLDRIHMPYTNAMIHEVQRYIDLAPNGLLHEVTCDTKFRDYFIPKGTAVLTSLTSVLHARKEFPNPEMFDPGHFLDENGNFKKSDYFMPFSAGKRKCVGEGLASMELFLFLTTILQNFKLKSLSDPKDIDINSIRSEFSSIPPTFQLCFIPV

As to `O=[N+]([O-])c1ccc(Cl)cc1`, the molecule was called inactive in assay [1], in assay [2], in [3] and in assay [4].

Take `Nc1ccccc1`: the call in assay [5] was inactive. Besides, in [6], the AC50 was 9.69 µM (active).

For `CCCCOCCOCCOCc1cc2c(cc1CCC)OCO2`, the result in assay [7] was inactive.

`COC(=O)CSc1cc(N=c2sc(=O)n3n2CCCC3)c(F)cc1Cl`: the outcome in [8] was inactive.

For `CCN(CC)CCOc1ccc(C(=C(Cl)c2ccccc2)c2ccccc2)cc1`, in assay [9], the outcome was inactive. Moreover, the AC50 in assay [10] was 3.9 µM (active).

On to `O=c1c(-c2ccc(O)cc2)coc2cc(O)cc(O)c12`, for which the half-maximal activity concentration (AC50) in assay [11] is 3.49 µM (active); in assay [12] it was 10.6 µM (active) and 12.2 µM (active) and 2.7 µM (active). Besides, in assay [13], the molecule was classed as inactive.
